Records with an inconclusive call do not appear. Active and inactive are the calls of the source. Unless noted, calls follow the shape of the full dose curve.
Tests used:
[1] = qHTS for Inhibitors of the Functional Ribonucleoprotein Complex (vRNP) of Lassa (LASV) Arenavirus: LASV Primary Screen - GLuc reporter signal (AID 1347082; calls by dose curve; tested in HEK293 reporter line; also: nearly all actives have a fitted effect of over 60% in size)
[2] = qHTS for Inhibitors of the Functional Ribonucleoprotein Complex (vRNP) of Lassa (LASV) Arenavirus: Viability assay - alamar blue signal for LASV Primary Screen (AID 1347083; calls by dose curve; tested in HEK293 reporter line; also: nearly all actives have a fitted effect of over 80% in size)
[3] = qHTS for Inhibitors of the Functional Ribonucleoprotein Complex (vRNP) of Lymphocytic Choriomeningitis Arenaviruses (LCMV): Viability assay - alamar blue signal for LCMV Primary Screen (AID 1347085; calls by dose curve; tested in HEK293 reporter line; also: nearly all actives have a fitted effect of over 80% in size)
[4] = target: Nucleoprotein (Lymphocytic choriomeningitis virus (strain Armstrong)) (UniProt P09992); test: qHTS for Inhibitors of the Functional Ribonucleoprotein Complex (vRNP) of Lymphocytic Choriomeningitis Arenaviruses (LCMV): LCMV Primary Screen - GLuc reporter signal (AID 1347086); also: nearly all actives have a fitted effect of over 70% in size

Measured: Potency
Potency is read from the fitted curve at half-maximal effect.

Chain of Nucleoprotein (Lymphocytic choriomeningitis virus (strain Armstrong)) (P09992 whole entry, looked up): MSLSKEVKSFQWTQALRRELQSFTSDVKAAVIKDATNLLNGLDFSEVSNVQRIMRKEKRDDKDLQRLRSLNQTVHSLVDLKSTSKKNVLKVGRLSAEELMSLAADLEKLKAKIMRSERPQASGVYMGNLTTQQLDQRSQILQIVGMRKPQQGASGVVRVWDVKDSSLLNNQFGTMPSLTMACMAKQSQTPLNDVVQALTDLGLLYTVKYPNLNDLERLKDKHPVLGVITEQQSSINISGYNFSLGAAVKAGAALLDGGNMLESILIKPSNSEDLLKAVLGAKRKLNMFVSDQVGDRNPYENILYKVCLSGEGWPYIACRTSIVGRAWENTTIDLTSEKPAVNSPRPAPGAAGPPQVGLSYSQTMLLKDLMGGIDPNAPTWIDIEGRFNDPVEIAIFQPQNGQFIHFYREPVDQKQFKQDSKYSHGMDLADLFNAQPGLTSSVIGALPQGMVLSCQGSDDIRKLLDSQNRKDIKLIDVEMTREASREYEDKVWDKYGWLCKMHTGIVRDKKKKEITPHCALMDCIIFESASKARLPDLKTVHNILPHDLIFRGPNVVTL

CCN1CCN(C(=O)N[C@@H](C(=O)N[C@@H]2C(=O)N3C(C(=O)O)=C(CSc4nnnn4C)CS[C@H]23)c2ccc(O)cc2)C(=O)C1=O
inactive: all assays above

CN(C)CCC=C1c2ccccc2C=Cc2ccccc21
inactive: all assays above

CC(C)NCC(O)COc1cccc2[nH]ccc12 (stereo not given)
inactive: all assays above

CCC[C@H](N[C@@H](C)C(=O)N1[C@H](C(=O)O)C[C@@H]2CCCC[C@@H]21)C(=O)OCC
inactive: all assays above

COc1ccccc1Oc1c(NS(=O)(=O)c2ccc(C(C)(C)C)cc2)nc(-c2ncccn2)nc1OCCO
inactive: all assays above

Cc1[nH]cnc1CN1CCc2c(c3ccccc3n2C)C1=O
inactive: all assays above

CCOC(=O)N1CCC(=C2c3ccc(Cl)cc3CCc3cccnc32)CC1
inactive: all assays above

Cc1nc2n(c(=O)c1CCN1CCC(c3noc4cc(F)ccc34)CC1)CCCC2
inactive: all assays above

CC(C(=O)O)c1cccc(C(=O)c2ccccc2)c1 (stereo not given)
inactive: all assays above

O=NN(CCCl)C(=O)NCCCl
inactive: all assays above

O[C@@H](c1cc(C(F)(F)F)nc2c(C(F)(F)F)cccc12)[C@H]1CCCCN1
inactive: all assays above

CN(CCOc1ccc(CC2SC(=O)NC2=O)cc1)c1ccccn1 (stereo not given)
inactive: all assays above

Fc1ccc([C@@H]2CCNC[C@H]2COc2ccc3c(c2)OCO3)cc1
inactive: all assays above

CCCCCOC(=O)Nc1nc(=O)n([C@@H]2O[C@H](C)[C@@H](O)[C@H]2O)cc1F
inactive: all assays above

Cc1cn([C@H]2C[C@H](N=[N+]=[N-])[C@@H](CO)O2)c(=O)[nH]c1=O
inactive: all assays above

CC1(C)NC(=O)N(c2ccc([N+](=O)[O-])c(C(F)(F)F)c2)C1=O
inactive: all assays above

CN(C)/N=N/c1nc[nH]c1C(N)=O
inactive: all assays above

COc1cc2nc(N3CCN(C(=O)C4CCCO4)CC3)nc(N)c2cc1OC (stereo not given)
inactive: all assays above

CC(=O)CCCCn1c(=O)c2c(ncn2C)n(C)c1=O
inactive: all assays above

OC(Cn1cncn1)(Cn1cncn1)c1ccc(F)cc1F
inactive: all assays above

C[C@@H](O)[C@H]1C(=O)N2C(C(=O)O)=C(S[C@@H]3CN[C@H](CNS(N)(=O)=O)C3)[C@H](C)[C@H]12
inactive: all assays above

COc1ccccc1OCCNCC(O)COc1cccc2[nH]c3ccccc3c12 (stereo not given)
inactive: all assays above

CCCCc1nc(Cl)c(CO)n1Cc1ccc(-c2ccccc2-c2nn[nH]n2)cc1
inactive: all assays above

CC(C)C[C@H](NC(=O)[C@H](CCc1ccccc1)NC(=O)CN1CCOCC1)C(=O)N[C@@H](Cc1ccccc1)C(=O)N[C@@H](CC(C)C)C(=O)[C@@]1(C)CO1
active: [1] 485 nM | [2] 432 nM | [3] 544 nM | [4] 385 nM

O=C(O)C1(C(=O)O)CCC1.[NH2-].[NH2-].[Pt+2]
inactive: all assays above

Cc1cccc(C)c1OCC(C)N (stereo not given)
inactive: all assays above

CC(C)C1CCC(C(=O)N[C@H](Cc2ccccc2)C(=O)O)CC1 (stereo not given in full)
inactive: all assays above

Cc1cccc(Nc2ccncc2S(=O)(=O)NC(=O)NC(C)C)c1
inactive: all assays above

COc1ccc(-c2cc(=S)ss2)cc1
inactive: all assays above

CCCCNC(=O)NS(=O)(=O)c1ccc(C)cc1
inactive: all assays above

CO[C@@H](C(=O)N1Cc2[nH]nc(NC(=O)c3ccc(N4CCN(C)CC4)cc3)c2C1)c1ccccc1
active: [2] 4850 nM | [3] 6850 nM
inactive: [1] | [4]

c1cnc2cc3c(cc2n1)C1CNCC3C1
active: [2] 24300 nM
inactive: all other assays above

NS(=O)(=O)c1cc2c(cc1C(F)(F)F)NCNS2(=O)=O
inactive: all assays above

C[C@H]1[C@H](NC(=O)/C(=N/OC(C)(C)C(=O)O)c2csc(N)n2)C(=O)N1S(=O)(=O)O (stereo in doubt)
inactive: all assays above

CN(C)CCOC(c1ccc(Cl)cc1)c1ccccn1 (stereo not given)
inactive: all assays above

CN1CCN(C(c2ccccc2)c2ccccc2)CC1
inactive: all assays above

CCCC(=O)Nc1ccc(OCC(O)CNC(C)C)c(C(C)=O)c1 (stereo not given)
inactive: all assays above

CN(C)c1cc(NC(=O)CNC(C)(C)C)c(O)c2c1C[C@@H]1C[C@H]3[C@H](N(C)C)C(=O)C(C(N)=O)=C(O)[C@@]3(O)C(=O)C1=C2O
inactive: all assays above

Cc1ccccc1N1C(=O)c2cc(S(N)(=O)=O)c(Cl)cc2NC1C (stereo not given)
inactive: all assays above

CN(C/C=C/C#CC(C)(C)C)Cc1cccc2ccccc12
inactive: all assays above

C[C@@H]1CC(=O)NN=C1c1ccc(NN=C(C#N)C#N)cc1
inactive: all assays above

CN1CCC(=C2c3ccccc3C=Cc3ccccc32)CC1
inactive: all assays above

Nc1cccc2c1CN(C1CCC(=O)NC1=O)C2=O (stereo not given)
inactive: all assays above

CC(C)(C#N)c1cc(Cn2cncn2)cc(C(C)(C)C#N)c1
inactive: all assays above

Cc1ccc(C(=O)c2cc(O)c(O)c([N+](=O)[O-])c2)cc1
inactive: all assays above

Nc1nnc(-c2cccc(Cl)c2Cl)c(N)n1
inactive: all assays above

COc1cc2c(N3CCN(C(=O)Nc4ccc(OC(C)C)cc4)CC3)ncnc2cc1OCCCN1CCCCC1
inactive: all assays above

Cc1c(OCC(F)(F)F)ccnc1CS(=O)c1nc2ccccc2[nH]1 (stereo not given)
inactive: all assays above

CC(=O)O[C@]1(C(C)=O)CC[C@H]2[C@@H]3C=C(Cl)C4=CC(=O)[C@@H]5C[C@@H]5[C@]4(C)[C@H]3CC[C@@]21C
inactive: all assays above

COCCCC/C(=N\OCCN)c1ccc(C(F)(F)F)cc1
inactive: all assays above

CCC(=O)O[C@H]1[C@H](O[C@@H]2[C@@H](C)[C@H](O[C@H]3C[C@@](C)(OC)[C@@H](O)[C@H](C)O3)[C@@H](C)C(=O)O[C@H](CC)[C@@](C)(O)[C@H](O)[C@@H](C)C(=O)[C@H](C)C[C@@]2(C)O)O[C@H](C)C[C@@H]1N(C)C
inactive: all assays above

COc1cc2c(cc1OC)C(=O)C(CC1CCN(Cc3ccccc3)CC1)C2 (stereo not given)
inactive: all assays above

Cc1ccc(S(=O)(=O)NC(=O)NN2CCCCCC2)cc1
inactive: all assays above

CN1CCC[C@@H]1Cc1c[nH]c2ccc(CCS(=O)(=O)c3ccccc3)cc12
inactive: all assays above

CCCCOCCOCCOCc1cc2c(cc1CCC)OCO2
inactive: all assays above

C[C@@H](NCCCc1cccc(C(F)(F)F)c1)c1cccc2ccccc12
inactive: all assays above

Cc1ccc(-c2cc(C(F)(F)F)nn2-c2ccc(S(N)(=O)=O)cc2)cc1
inactive: all assays above

NS(=O)(=O)c1cc2c(cc1Cl)NC=NS2(=O)=O
inactive: all assays above

COc1ccc(Cl)cc1C(=O)NCCc1ccc(S(=O)(=O)NC(=O)NC2CCCCC2)cc1
inactive: all assays above

C[C@@H](c1ncncc1F)C(O)(Cn1cncn1)c1ccc(F)cc1F (stereo not given in full)
inactive: all assays above
